The values below come from ChEMBL document CHEMBL3988442, “University of Dundee, Small-Polar-MMV Screening Library” (2021).

Parameters in all cases: scale not given: direction of the effect not stated beside the values
For test [1], the target named is Protein translocase subunit SecA (Escherichia coli (strain K12)) (UniProt P10408). As to the kind of experiment: Assay to Identify E. coli SecA ATPase Inhibitors. As to conditions: 30 µM. In kind it is functional.
Test [2] concerns the target T1, Ubiquitin-activating enzyme e1, putative (Leishmania donovani (strain BPK282A1)) (UniProt E9BSI1).
T1 sequence (whole entry): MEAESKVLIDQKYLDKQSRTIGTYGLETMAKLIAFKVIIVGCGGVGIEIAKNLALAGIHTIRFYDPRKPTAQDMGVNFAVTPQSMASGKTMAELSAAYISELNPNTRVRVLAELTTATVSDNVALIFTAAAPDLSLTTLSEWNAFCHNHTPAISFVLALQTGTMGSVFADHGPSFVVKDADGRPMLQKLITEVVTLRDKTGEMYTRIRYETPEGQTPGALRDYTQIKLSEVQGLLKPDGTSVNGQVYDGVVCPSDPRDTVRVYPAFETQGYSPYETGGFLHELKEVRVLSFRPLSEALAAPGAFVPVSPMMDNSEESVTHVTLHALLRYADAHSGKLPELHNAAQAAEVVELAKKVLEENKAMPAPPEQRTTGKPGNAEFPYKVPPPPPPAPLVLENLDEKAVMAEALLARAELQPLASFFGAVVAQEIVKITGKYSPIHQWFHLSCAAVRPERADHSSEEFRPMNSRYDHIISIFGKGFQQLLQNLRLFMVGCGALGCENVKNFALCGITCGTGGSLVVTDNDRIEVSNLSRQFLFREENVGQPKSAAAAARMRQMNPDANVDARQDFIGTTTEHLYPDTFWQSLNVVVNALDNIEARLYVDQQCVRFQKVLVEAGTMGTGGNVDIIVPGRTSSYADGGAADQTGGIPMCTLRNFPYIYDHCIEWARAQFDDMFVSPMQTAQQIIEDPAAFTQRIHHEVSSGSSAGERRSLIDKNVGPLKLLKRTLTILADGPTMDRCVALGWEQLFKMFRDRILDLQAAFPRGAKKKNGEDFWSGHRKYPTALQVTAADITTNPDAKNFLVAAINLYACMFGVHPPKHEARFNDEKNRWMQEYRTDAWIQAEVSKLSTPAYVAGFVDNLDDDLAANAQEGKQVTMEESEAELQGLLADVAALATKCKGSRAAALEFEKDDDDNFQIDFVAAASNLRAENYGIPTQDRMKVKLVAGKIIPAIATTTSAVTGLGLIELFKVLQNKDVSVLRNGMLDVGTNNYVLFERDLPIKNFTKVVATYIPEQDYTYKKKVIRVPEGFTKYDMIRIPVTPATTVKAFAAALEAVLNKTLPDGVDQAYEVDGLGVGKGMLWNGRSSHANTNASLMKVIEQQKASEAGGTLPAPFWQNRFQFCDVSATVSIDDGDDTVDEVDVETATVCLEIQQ
Kind of test: Leishmania donovani Ubiquitin Activating Enzyme (LdE1). Particulars: 30 µM. The format is functional.

Test [3] addresses AMP-activated protein kinase, AMPK (Homo sapiens) (UniProt P54646+O43741+P54619+Q9UGJ0+Q9Y478+Q13131+Q9UGI9). Kind of test: AMP-dependent Kinase enzyme assay. An in vitro enzyme assay that detects ADP turnover that is directly proportional to AMPK activity. This uses naive AMPK that is activated during the assay with MK-8722. In kind it is functional. As to conditions: 30 µM.
Test [4] has as its target Sialic acid-binding Ig-like lectin 9 (Homo sapiens) (UniProt Q9Y336). Kind of test: Hs-Siglec9 ALPHAscreen SOP 20170721. Particulars: 10 µM. On the technique in general: Alpha assays give light when donor and acceptor beads are brought close together.
For a further test, the system named is Trypanosoma cruzi. Kind of test: Trypanosoma cruzi phosphomannomutase and mannose-1-phosphate guanylyltransferase assay. The format is functional. As to conditions: 10 µM.
The target in test [5] is T2, Arginase-2, mitochondrial (Homo sapiens) (UniProt P78540).
T2 sequence (whole entry): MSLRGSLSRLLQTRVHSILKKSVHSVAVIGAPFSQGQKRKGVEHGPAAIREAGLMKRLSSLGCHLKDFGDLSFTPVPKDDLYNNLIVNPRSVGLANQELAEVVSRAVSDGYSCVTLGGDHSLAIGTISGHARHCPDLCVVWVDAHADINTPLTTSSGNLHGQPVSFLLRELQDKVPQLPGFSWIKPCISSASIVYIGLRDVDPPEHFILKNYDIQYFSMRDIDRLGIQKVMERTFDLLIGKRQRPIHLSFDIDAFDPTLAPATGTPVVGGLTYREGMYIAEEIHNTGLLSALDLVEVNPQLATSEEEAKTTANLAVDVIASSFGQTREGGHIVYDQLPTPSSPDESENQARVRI
Kind of test: in vitro enzyme assay to detect the production of urea directly proportional to the activity of Arginase II. Also: in the data most compounds retested in dose-response had high values. In kind it is functional. Particulars: 33.3 µM.

The target of test [6] is T3, Proteasome subunit beta (Trypanosoma cruzi) (UniProt O96673).
T3 sequence (whole entry): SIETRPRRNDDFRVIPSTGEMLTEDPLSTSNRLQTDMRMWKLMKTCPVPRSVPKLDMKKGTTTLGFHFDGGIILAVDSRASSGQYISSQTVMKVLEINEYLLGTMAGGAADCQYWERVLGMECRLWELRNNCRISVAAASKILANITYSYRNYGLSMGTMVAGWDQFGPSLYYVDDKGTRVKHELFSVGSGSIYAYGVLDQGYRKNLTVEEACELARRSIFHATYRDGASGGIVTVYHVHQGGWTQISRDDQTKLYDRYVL
As to the kind of experiment: Trypanosoma cruzi proteasome chymotrypsin-like activity (TcProtChymo) assay. Also: in the data most compounds retested in dose-response had high values. The format is functional. Particulars: 9.37 µM.

A further test is filed under the species Homo sapiens. As to the kind of experiment: To identify inhibition of the IFN signalling (Jak-Stat) pathway via expression of an eGFP reporter gene under the control of an IFN-stimulated response element (ISRE) containing MxA promoter. In kind it is functional. Particulars: 30 µM. Background: In a reporter assay the amount or activity of a reporter protein is the signal.

Test [7] deals with T4, Tyrosyl-tRNA synthetase, putative (Trypanosoma cruzi (strain CL Brener)) (UniProt Q4DSP6).
T4 sequence (whole entry): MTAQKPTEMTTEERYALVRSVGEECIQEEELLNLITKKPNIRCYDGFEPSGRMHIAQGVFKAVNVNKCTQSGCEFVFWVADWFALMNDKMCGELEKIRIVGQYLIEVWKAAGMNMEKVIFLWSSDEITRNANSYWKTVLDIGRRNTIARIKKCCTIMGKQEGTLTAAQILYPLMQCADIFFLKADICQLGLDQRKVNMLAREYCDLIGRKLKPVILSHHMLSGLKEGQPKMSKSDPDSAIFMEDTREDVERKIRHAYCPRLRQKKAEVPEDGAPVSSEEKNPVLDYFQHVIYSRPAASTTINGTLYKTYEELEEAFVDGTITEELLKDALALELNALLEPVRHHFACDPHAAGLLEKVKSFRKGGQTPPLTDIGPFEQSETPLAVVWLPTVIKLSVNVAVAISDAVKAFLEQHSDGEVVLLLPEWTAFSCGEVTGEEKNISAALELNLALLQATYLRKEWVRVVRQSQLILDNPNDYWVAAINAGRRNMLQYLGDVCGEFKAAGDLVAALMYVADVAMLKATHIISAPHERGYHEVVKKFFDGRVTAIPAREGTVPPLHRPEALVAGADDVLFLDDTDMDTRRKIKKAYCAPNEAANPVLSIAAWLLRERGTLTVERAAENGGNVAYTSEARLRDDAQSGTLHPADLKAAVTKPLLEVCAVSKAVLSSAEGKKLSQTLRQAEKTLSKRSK
Kind of test: Trypanosoma cruzi tyrosyl tRNA synthetase (TcYRS) _High Tyrosine SOP. Also: in the data most compounds retested in dose-response had high values. The format is functional. Particulars: 30 µM.

In test [8] the target is T4, Tyrosyl-tRNA synthetase, putative (Trypanosoma cruzi (strain CL Brener)). Kind of test: Trypanosoma cruzi tyrosyl tRNA synthetase (TcYRS) SOP. Particulars: 30 µM. In kind it is functional.
For test [9], the target named is Chromo domain-containing protein 1 (Saccharomyces cerevisiae (strain ATCC 204508 / S288c) (Baker's yeast)) (UniProt P32657). As to the kind of experiment: ScCHD-1 Enzyme Inhibition Assay. Also: in the data most compounds retested in dose-response had high values. Particulars: 30 µM. In kind it is functional.
Sequence of Chromo domain-containing protein 1 (Saccharomyces cerevisiae (strain ATCC 204508 / S288c) (Baker's yeast)) (P32657 whole entry, the tested form may be a part): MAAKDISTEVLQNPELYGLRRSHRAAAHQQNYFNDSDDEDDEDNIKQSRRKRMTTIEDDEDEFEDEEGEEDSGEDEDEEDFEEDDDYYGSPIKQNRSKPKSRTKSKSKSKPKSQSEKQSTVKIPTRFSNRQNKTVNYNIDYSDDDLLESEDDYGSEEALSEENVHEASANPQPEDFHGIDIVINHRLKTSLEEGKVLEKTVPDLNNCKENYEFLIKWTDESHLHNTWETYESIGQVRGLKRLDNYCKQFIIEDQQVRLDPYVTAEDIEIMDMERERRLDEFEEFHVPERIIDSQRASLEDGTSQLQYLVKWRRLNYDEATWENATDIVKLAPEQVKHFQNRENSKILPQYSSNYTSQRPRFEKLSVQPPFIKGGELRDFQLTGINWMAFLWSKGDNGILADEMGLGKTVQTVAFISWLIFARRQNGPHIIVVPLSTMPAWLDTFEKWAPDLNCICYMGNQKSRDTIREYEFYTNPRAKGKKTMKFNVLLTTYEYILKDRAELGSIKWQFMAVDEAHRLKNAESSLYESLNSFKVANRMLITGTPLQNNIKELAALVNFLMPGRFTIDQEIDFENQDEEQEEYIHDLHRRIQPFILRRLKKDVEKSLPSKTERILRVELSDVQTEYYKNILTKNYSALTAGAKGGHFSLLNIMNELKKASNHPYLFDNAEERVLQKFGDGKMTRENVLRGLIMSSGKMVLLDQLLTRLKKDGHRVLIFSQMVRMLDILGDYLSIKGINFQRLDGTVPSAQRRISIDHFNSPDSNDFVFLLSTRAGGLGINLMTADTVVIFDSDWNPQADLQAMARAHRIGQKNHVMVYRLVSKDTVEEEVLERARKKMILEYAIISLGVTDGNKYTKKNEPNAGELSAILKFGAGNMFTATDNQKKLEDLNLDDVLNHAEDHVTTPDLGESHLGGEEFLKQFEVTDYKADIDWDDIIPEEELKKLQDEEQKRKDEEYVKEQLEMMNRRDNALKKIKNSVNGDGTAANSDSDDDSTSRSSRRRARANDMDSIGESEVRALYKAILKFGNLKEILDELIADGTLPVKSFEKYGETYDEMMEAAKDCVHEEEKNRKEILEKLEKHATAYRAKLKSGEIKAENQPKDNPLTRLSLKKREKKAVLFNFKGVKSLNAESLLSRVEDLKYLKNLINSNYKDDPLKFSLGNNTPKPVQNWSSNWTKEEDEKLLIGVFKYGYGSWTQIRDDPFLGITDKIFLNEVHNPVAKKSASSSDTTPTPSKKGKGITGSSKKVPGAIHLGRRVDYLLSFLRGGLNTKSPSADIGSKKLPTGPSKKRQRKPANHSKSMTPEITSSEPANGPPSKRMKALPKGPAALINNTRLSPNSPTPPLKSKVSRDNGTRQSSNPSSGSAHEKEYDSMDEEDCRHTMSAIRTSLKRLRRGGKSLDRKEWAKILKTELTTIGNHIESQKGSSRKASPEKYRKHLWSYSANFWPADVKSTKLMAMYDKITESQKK

The structures appear in SMILES notation. For part of these data: Measured potencies and affinities stand elsewhere.

Sequence of Sialic acid-binding Ig-like lectin 9 (Homo sapiens) (Q9Y336 whole entry): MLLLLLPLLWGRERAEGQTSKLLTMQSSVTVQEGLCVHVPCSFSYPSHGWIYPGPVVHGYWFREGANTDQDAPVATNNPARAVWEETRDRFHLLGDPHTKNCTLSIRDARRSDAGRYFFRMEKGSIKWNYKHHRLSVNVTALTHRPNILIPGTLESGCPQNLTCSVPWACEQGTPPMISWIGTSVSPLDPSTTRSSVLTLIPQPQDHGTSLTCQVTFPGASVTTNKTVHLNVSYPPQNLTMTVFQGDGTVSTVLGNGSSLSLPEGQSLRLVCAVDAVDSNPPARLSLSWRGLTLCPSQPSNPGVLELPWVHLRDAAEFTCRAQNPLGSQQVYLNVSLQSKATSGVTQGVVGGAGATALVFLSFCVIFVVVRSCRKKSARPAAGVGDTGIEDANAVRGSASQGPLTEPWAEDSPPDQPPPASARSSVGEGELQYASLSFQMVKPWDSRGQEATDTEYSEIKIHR
Sequence of Protein translocase subunit SecA (Escherichia coli (strain K12)) (P10408 whole entry): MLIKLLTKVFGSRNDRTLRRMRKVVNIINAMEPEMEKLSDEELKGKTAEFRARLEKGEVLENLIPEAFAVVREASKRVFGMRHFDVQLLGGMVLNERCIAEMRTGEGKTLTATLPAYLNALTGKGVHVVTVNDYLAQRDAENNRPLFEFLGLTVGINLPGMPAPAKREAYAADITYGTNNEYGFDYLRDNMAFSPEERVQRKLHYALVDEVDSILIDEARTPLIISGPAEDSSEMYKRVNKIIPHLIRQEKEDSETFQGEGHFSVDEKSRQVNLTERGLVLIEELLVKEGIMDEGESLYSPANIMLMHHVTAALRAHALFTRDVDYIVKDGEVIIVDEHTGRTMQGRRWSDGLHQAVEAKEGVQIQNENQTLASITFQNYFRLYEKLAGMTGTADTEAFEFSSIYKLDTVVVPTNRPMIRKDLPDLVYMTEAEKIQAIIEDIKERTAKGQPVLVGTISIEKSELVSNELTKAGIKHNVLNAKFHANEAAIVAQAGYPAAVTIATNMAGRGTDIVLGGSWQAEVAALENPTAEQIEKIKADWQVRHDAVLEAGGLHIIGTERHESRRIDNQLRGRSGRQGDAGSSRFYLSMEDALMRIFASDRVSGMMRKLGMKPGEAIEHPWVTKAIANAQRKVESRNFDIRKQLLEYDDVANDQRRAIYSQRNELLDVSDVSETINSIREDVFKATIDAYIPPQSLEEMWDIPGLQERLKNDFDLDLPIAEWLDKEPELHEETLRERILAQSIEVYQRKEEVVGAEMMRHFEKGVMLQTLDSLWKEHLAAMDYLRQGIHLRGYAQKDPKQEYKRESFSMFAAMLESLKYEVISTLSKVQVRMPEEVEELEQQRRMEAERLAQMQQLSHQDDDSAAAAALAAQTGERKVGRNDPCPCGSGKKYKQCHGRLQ

For the compound `CCS(=O)(=O)N1CCC2(CCCN(Cc3cc(OC)ccc3F)C2)C1` (centres undefined), the Percent Effect in test [1] was -4.17%; in test [2] it was 6.94%; in test [3], -5.98%; in test [4], -4.29%; with Trypanosoma cruzi it was -2.23%; in test [5] it was 0.883%. Further, the Percent Effect in [6] is 14.6%; in the test filed under Homo sapiens it was 16.9%; in test [7] it was 6.32%; in test [8], 7.69%; in test [9], -4.39%.

Take `CC(NC(=O)N(C)Cc1ccsc1)c1ccc2c(c1)CCC(=O)N2` (centres undefined): the Percent Effect was -0.422% in test [1]; 15.8% in test [2]; 5% in [3]; 7.35% in test [4]; 1.13% with Trypanosoma cruzi; -3.06% in [5]. The Percent Effect was 1.67% in [6]; 3.81% in the test listed under Homo sapiens; 1.47% in test [7]; 17.1% in [8]; -3.52% in [9].

`CC(NC(=O)COc1ccc(F)cc1)c1nnc2n1CCCCC2` (centres undefined): the Percent Effect was -3.7% in [1]; 16.2% in [2]; -13.2% in test [3]; 13.2% in test [4]; 5.19% in the test on Trypanosoma cruzi; -8.02% in [5]. In addition, the Percent Effect is 0.36% in [6]; 0.906% in the test filed under Homo sapiens; 4.43% in test [7]; 18.5% in [8]; -14.6% in test [9].

With `O=C(CCNC(=O)c1ccoc1)Nc1c(F)cccc1F`, the Percent Effect in test [1] was 0.646%; in test [2], 18.2%; in test [3], -4.32%; in test [4], 5.34%; with Trypanosoma cruzi, -2.84%; in test [5], 4.42%. Also, the Percent Effect was 18.8% in test [6]; 14% in the test listed under Homo sapiens; 6.67% in test [7]; 21.2% in test [8]; -3.32% in [9].

Regarding `CC(C)c1nnc2n1CCN(Cc1csc(CC(=O)N(C)C)n1)C2`, the Percent Effect in test [1] is 2.63%; in [2], 18.4%; in test [3], 10.8%; in [4] it was 3.17%; in the test on Trypanosoma cruzi it was -4.7%; in test [5], -4.6%. Besides, the Percent Effect in test [6] is 11.5%; in the test filed under Homo sapiens, 34.2%; in test [7] it was -0.49%; in test [8] it was 7.32%; in test [9] it was -15%.

On to `Cc1nc(C2CCCN2CC(=O)NCCOc2ccccc2)no1` (centres undefined), for which the Percent Effect in test [1] is -3.91%; in test [2], 5.26%; in test [3], -1.52%; in test [4], 4.39%; in the test with Trypanosoma cruzi, 3.38%; in test [5] it was -0.383%. The Percent Effect was 12.7% in test [6]; -2.83% in the test filed under Homo sapiens; 0.49% in [7]; 7.32% in test [8]; -12.7% in [9].

Turning to `Cc1[nH]ncc1C(=O)N1CCCC(c2cc(C(F)(F)F)[nH]n2)C1` (centres undefined), the Percent Effect in test [1] is -6.98%; in [2], 8.11%; in test [3], -26.4%; in [4], 5.54%; in the test on Trypanosoma cruzi, -6.59%; in test [5], -3.51%. Besides, the Percent Effect in [6] is 2.69%; in the test filed under Homo sapiens it was 14.8%; in test [7] it was 2.97%; in test [8], 6.1%; in test [9], 3.81%.

For the compound `CC(NC(=O)c1cccs1)C(=O)NCc1cccnc1N1CCCCC1` (centres undefined), the Percent Effect in test [1] was -5.05%; in test [2] it was 15.6%; in test [3] it was 4.11%; in [4], 3.01%; in the test on Trypanosoma cruzi, -3.93%; in test [5], 0.712%. Moreover, the Percent Effect in test [6] is 9.46%; in the test listed under Homo sapiens, 10.2%; in [7], 1.94%; in [8], 7.32%; in test [9], -4.16%.

`COc1ncccc1NC(=O)N(Cc1ccc(C)o1)C1CC1`: the Percent Effect in [1] was -4.84%; in test [2], 13%; in [3], 6%; in [4], 6.62%; in the test on Trypanosoma cruzi, 8.05%; in test [5] it was -4.27%. Moreover, the Percent Effect is 2.53% in test [6]; 56.7% in the test listed under Homo sapiens; 6.8% in [7]; 19.5% in test [8]; -5.73% in test [9].
